# Laboratory results as given in the supplement of paper PMC8728848.
# This excerpt belongs to a sample that is enriched for the strongest signals.
# Key:
# Assay in all cases: glycan array binding signal (z-score within array); higher = stronger binding
# Conditions in all cases: glycan notation: IUPAC condensed, linker removed
# [1] = molecular target: Gal(b1-4)GlcNAc(b1-3)Gal(b1-4)GlcNAc(b1-3)Gal(b1-4)GlcNAc(b1-2)Man(a1-3)[Gal(b1-4)GlcNAc(b1-3)Gal(b1-4)GlcNAc(b1-3)Gal(b1-4)GlcNAc(b1-2)Man(a1-6)]Man(b1-4)GlcNAc(b1-4)[Fuc(a1-6)]GlcNAc
# Summary of the method: (§1)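 From the Consortium for Functional Glycomics database, 3228 arrays were curated, keeping only those whose protein sequence was available. Binding is given as a within-array Z-score averaged across arrays sharing a protein sequence and across linkers. Negative Z-scores can be read as non-binding.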
# [2] = molecular target: Gal(b1-4)GlcNAc(b1-3)[Gal(b1-4)GlcNAc(b1-6)]Gal(b1-4)GlcNAc
# Summary of the method: as §1
# Gal3S6S(b1-4)GlcNAc = molecular target: Gal3S6S(b1-4)GlcNAc
# Summary of the method: as §1
# [3] = molecular target: GalNAc(a1-3)GalNAc(b1-3)Gal(a1-4)Gal(b1-4)Glc
# Summary of the method: as §1
# [4] = molecular target: GalNAc(b1-4)GlcNAc(b1-2)Man(a1-3)[GalNAc(b1-4)GlcNAc(b1-2)Man(a1-6)]Man(b1-4)GlcNAc(b1-4)GlcNAc
# Summary of the method: as §1
# [5] = molecular target: GalNAc(b1-4)GlcNAc(b1-3)GalNAc(b1-4)GlcNAc
# Summary of the method: as §1
# GalNAc(b1-4)GlcNAc6S = molecular target: GalNAc(b1-4)GlcNAc6S
# Summary of the method: as §1
# GalNAc3S(b1-4)GlcNAc = molecular target: GalNAc3S(b1-4)GlcNAc
# Summary of the method: as §1
# GlcA(b1-3)GlcNAc = molecular target: GlcA(b1-3)GlcNAc
# Summary of the method: as §1
# [6] = molecular target: GlcNAc(a1-3)Gal(b1-4)GlcNAc
# Summary of the method: as §1
# [7] = molecular target: GlcNAc(b1-2)Gal(b1-3)GalNAc
# Summary of the method: as §1
# [8] = molecular target: GlcNAc(b1-2)Man(a1-3)[GlcNAc(b1-4)][GlcNAc(b1-2)Man(a1-6)]Man(b1-4)GlcNAc(b1-4)[Fuc(a1-6)]GlcNAc
# Summary of the method: as §1
# [9] = molecular target: GlcNAc(b1-3)Gal(b1-4)GlcNAc(b1-3)Gal(b1-4)GlcNAc
# Summary of the method: as §1
# [10] = molecular target: GlcNAc(b1-3)Gal(b1-4)GlcNAc(b1-3)Gal(b1-4)GlcNAc(b1-2)Man(a1-3)[GlcNAc(b1-3)Gal(b1-4)GlcNAc(b1-3)Gal(b1-4)GlcNAc(b1-2)Man(a1-6)]Man(b1-4)GlcNAc(b1-4)GlcNAc
# Summary of the method: as §1
# [11] = molecular target: GlcNAc(b1-3)Gal(b1-4)GlcNAc(b1-3)Gal(b1-4)GlcNAc(b1-2)[GlcNAc(b1-3)Gal(b1-4)GlcNAc(b1-3)Gal(b1-4)GlcNAc(b1-6)]Man(a1-6)[GlcNAc(b1-3)Gal(b1-4)GlcNAc(b1-3)Gal(b1-4)GlcNAc(b1-2)Man(a1-3)]Man(b1-4)GlcNAc(b1-4)[Fuc(a1-6)]GlcNAc
# Summary of the method: as §1
# [12] = molecular target: GlcNAc(b1-3)Gal(b1-4)GlcNAc(b1-3)Gal(b1-4)GlcNAc(b1-3)Gal(b1-4)GlcNAc(b1-2)[GlcNAc(b1-3)Gal(b1-4)GlcNAc(b1-3)Gal(b1-4)GlcNAc(b1-3)Gal(b1-4)GlcNAc(b1-6)]Man(a1-6)[GlcNAc(b1-3)Gal(b1-4)GlcNAc(b1-3)Gal(b1-4)GlcNAc(b1-3)Gal(b1-4)GlcNAc(b1-2)Man(a1-3)]Man(b1-4)GlcNAc(b1-4)[Fuc(a1-6)]GlcNAc
# Summary of the method: as §1
# [13] = molecular target: Neu5Ac(a2-3)Gal(b1-3)GalNAc(b1-3)Gal(a1-4)Gal(b1-4)Glc
# Summary of the method: as §1
# [14] = molecular target: Neu5Ac(a2-3)Gal(b1-4)GlcNAc(b1-2)[Neu5Ac(a2-3)Gal(b1-4)GlcNAc(b1-6)]Man(a1-6)[Neu5Ac(a2-3)Gal(b1-4)GlcNAc(b1-2)Man(a1-3)][GlcNAc(b1-4)]Man(b1-4)GlcNAc(b1-4)GlcNAc
# Summary of the method: as §1
# [15] = molecular target: Neu5Ac(a2-3)Gal(b1-4)GlcNAc(b1-3)Gal(b1-3)GlcNAc
# Summary of the method: as §1
# [16] = molecular target: Neu5Ac(a2-3)Gal(b1-4)[Fuc(a1-3)]GlcNAc
# Summary of the method: as §1
# [17] = molecular target: Neu5Ac(a2-3)Gal(b1-4)[Fuc(a1-3)]GlcNAc(b1-3)GalNAc
# Summary of the method: as §1
# [18] = molecular target: Neu5Ac(a2-6)Gal(b1-4)GlcNAc(b1-2)Man(a1-3)Man(b1-4)GlcNAc(b1-4)GlcNAc
# Summary of the method: as §1
# [19] = molecular target: Neu5Ac(a2-6)Gal(b1-4)GlcNAc(b1-2)Man(a1-3)[GlcNAc(b1-4)][Neu5Ac(a2-6)Gal(b1-4)GlcNAc(b1-2)Man(a1-6)]Man(b1-4)GlcNAc(b1-4)GlcNAc
# Summary of the method: as §1
# [20] = molecular target: Neu5Ac(a2-6)Gal(b1-4)GlcNAc(b1-2)Man(a1-3)[Neu5Ac(a2-6)Gal(b1-4)GlcNAc(b1-2)Man(a1-6)]Man(b1-4)GlcNAc(b1-4)GlcNAc
# Summary of the method: as §1
# [21] = molecular target: Neu5Ac(a2-6)Gal(b1-4)GlcNAc(b1-2)Man(a1-3)[Neu5Ac(a2-6)Gal(b1-4)GlcNAc(b1-2)Man(a1-6)]Man(b1-4)GlcNAc(b1-4)[Fuc(a1-6)]GlcNAc
# Summary of the method: as §1
# [22] = molecular target: Neu5Ac(b2-6)Gal(b1-4)GlcNAc
# Summary of the method: as §1
# [23] = molecular target: Neu5Gc(a2-6)Gal(b1-4)GlcNAc
# Summary of the method: as §1
# [24] = molecular target: Neu5Gc(a2-8)Neu5Gc(a2-3)Gal(b1-4)GlcNAc
# Summary of the method: as §1
binder,measurement,setting,value
"SUN4 (Saccharomyces cerevisiae), P53616 (protein) MGSSHHHHHHSSGLVPRGSHNGSIYGDLADFSGPYEKFEDGTIPCGQFPSGQGVIPISWLDEGGWSGVENTDTSTGGSCKEGSYCSYACQPGMSKTQWPSDQPSDGRSIGGLLCKDGYLYRSNTDTDYLCEWGVDAAYVVSELSNDVAICRTDYPGTENMVIPTYVQAGDSLPLTVVDQDTYYTWQGLKTSAQYYVNNAGISVEDACVWGSSSSGVGNWAPLNFGAGSSDGVAYLSLIPNPNNGNALNFNVKIVAADDSSTVNGECIYENGSFSGGSDGCTVSVTAGKAKFVLYN",glycan array binding signal (z-score),[1],2.9
same,glycan array binding signal (z-score),[2],-1.28
same,glycan array binding signal (z-score),Gal3S6S(b1-4)GlcNAc,2.2
same,glycan array binding signal (z-score),[3],-0.199
same,glycan array binding signal (z-score),[4],4.51
same,glycan array binding signal (z-score),[5],-0.309
same,glycan array binding signal (z-score),GalNAc(b1-4)GlcNAc6S,0.149
same,glycan array binding signal (z-score),GalNAc3S(b1-4)GlcNAc,1.87
same,glycan array binding signal (z-score),GlcA(b1-3)GlcNAc,-0.127
same,glycan array binding signal (z-score),[6],0.414
same,glycan array binding signal (z-score),[7],0.963
same,glycan array binding signal (z-score),[8],-0.555
same,glycan array binding signal (z-score),[9],0.244
same,glycan array binding signal (z-score),[10],0.121
same,glycan array binding signal (z-score),[11],1.97
same,glycan array binding signal (z-score),[12],1.86
same,glycan array binding signal (z-score),[13],0.263
same,glycan array binding signal (z-score),[14],-0.391
same,glycan array binding signal (z-score),[15],-0.71
same,glycan array binding signal (z-score),[16],-0.661
same,glycan array binding signal (z-score),[17],1.91
same,glycan array binding signal (z-score),[18],-0.036
same,glycan array binding signal (z-score),[19],0.646
same,glycan array binding signal (z-score),[20],0.023
same,glycan array binding signal (z-score),[21],0.827
same,glycan array binding signal (z-score),[22],-0.182
same,glycan array binding signal (z-score),[23],-0.424
same,glycan array binding signal (z-score),[24],-0.415
